For 40 compounds, outcome and AC50 results are on record in PubChem BioAssay (EPA / NIEHS).

The source made the active and inactive calls. How the source made its calls: active means hit-call score of the fitted dose curve at least 0.9, where 1 is the maximum; inactive means score below 0.9.

Read-out in this experiment: CYP2E1 (gene 1571)
In words: LTEA_HepaRG_CYP2E1: Life Technologies and Expression Analysis (LTEA) Assay for CYP2E1 using HepaRG (AID 2283485). Particulars: mRNA level, 48 h; actives raise or lower the signal. The procedure:
LTEA_HepaRG is a cell based, multiplexed-readout assay that uses HepaRG, a human liver cell line, with measurements taken at 48 hours after chemical dosing on a 96-well plate.LTEA_HepaRG_CYP2E1 is one of 102 assay component(s) measured in the LTEA HepaRG cell culture assay. It is a marker of NR mediated metabolism.Data from the assay component LTEA_HepaRG_CYP2E1 was analyzed into 1 endpoint. This assay endpoint, LTEA_HepaRG_CYP2E1, was analyzed with bidirectional fitting relative to DMSO as the negative control and baseline of activity. Using a type of inducible reporter, measures of mRNA induction for gain or loss-of-signal activity can be used to understand regulation of transcription factor activity. To generalize the intended target to other relatable targets, this assay endpoint is annotated to the cyp intended target family, where the subfamily is xenobiotic metabolism.
A total of 1060 chemcials from the ToxCast library were tested in eight-point concentration-response experiments. Cell culture and cytotoxicity assays were conducted at Thermo Fisher Scientific's Custom Services facility (Madison, WI). A single lot of human HepaRG cells (Thermo Fisher Scientific, Frederick, MD) was used for the cell culture experiments. 96-well format collagen type I coated plates of human HepaRG cells were prepared using established methods. Briefly, cryopreserved HepaRG cells were thawed, plated at a density of approximately 100,000 cells/well in HepaRG Thaw, Plate, and General Purpose media (HPRG770, Thermo Fisher Scientific), and incubated for 48 hours. 0.5% DMSO was selected as vehicle control to balance the requisite need of DMSO in HepaRG cultures to maintain differentiation (for example, baseline metabolism, proportions of hepatocytes vs. cholangiocytes), while enabling further hepatic receptor pathway activation (for example, PXR and CAR) in response to chemical exposure. 48 hours after plating, the culture medium was replaced with HepaRG Serum-Free Incudtion Media. Cells were exposed to each test chemical in duplicate and maintained in CO2 incubators for another 48 hours. Chemical plates were thawed to room temperature and 200x concentrations of treatment groups were prepared. 8-point conentration-reponse curves were made with the highest exposure at 100 uM, followed by half-log dilutions, all in 0.5% DMSO. Each test plate contained variouse controls, induction positive controls (1mM phenobarbital), cytotoxicity positive controls ([…] aflatoxin B1), vehicle controls (0.5% DMSO), and total lysis controls (0.5% DMSO). Cell morphology images were taken using an Essen IncuCyte FLR automated microscope, with six 96-well plates imaged in about 24 minutes. Images were captured and exported and JPEG files. Spent culture media was transfered to black-well plates for the LDH assay, and remaining media was sorted at -80 C for later use. Cells were treated with RLT buffer and frozen until shipped for gene expression analysis. Total RNA was isolated from the cell suspension in 75 uL of Buffer RLT (Qiagen, Germantown, MD 20874) by Quintiles/Expression Analysis (Durham, NC) using a custom isolation procedure. Total RNA from each plate well was transferred to a preamplification plate. Fluidigm's 96.96 Dynamic ArrayTM (Fluidigm, Amsterdam, the Netherlands) technology was used for gene expression analyses by quantitative reverse transcription polymerase chain reaction (qRT-PCR, performed by Quintiles/Expression Analysis, Durham, NC)89. Standard TaqManTM Assays (Applied Biosystems/ThermoFisher Scientific, Foster City, CA) were used to assess the expression of 93 genes selected based on their selectivity and sensitivity to important hepatic receptors known to be modulated by environmental chemicals; importance in human hepatocyte functionality; and hepatotoxicity. […]
With `CCCCCCCCN(C)C`, the outcome was inactive. With `CC(C)C(=O)Nc1ccc([N+](=O)[O-])c(C(F)(F)F)c1`, the AC50 was 43.9 µM (active). Take `Nc1ccn([C@@H]2O[C@H](CO)[C@@H](O)[C@@H]2O)c(=O)n1`: the outcome was inactive. Regarding `Cn1cc[nH]c1=S`, the outcome was inactive. Consider `CCCCC(CC)C(=O)OCCOCCOCCOC(=O)C(CC)CCCC` (stereo not given), for which the outcome was inactive. Same read-out and setting: the entry for `CC(=O)c1ccccc1` is “inactive”. `C=CCc1cc(S(=O)(=O)c2ccc(O)c(CC=C)c2)ccc1O`: the AC50 was 86.3 µM (active). Regarding `Cc1nccn1-c1ccc(Sc2cccc(C3(C(N)=O)CCOCC3)c2)cc1`, the AC50 was 6.52 µM (active). On the same count and under the same terms, the figure for `CCOc1ccc2[nH]cc(C(=O)NCc3ccccc3)c(=O)c2n1` is 63 µM (active); for `COc1cc2c(c(OC)c1OC)-c1ccc(OC)c(=O)cc1[C@@H](NC(C)=O)CC2` it is 0.0817 µM (active). Consider `CCCc1ccccc1`, for which the result was inactive.

Consider `OCc1ccccc1`, for which the compound was called inactive. With `C=CN1CCCC1=O`, the call was inactive.

Turning to `O=C(NO)C1(NS(=O)(=O)c2ccc(Oc3ccc(F)cc3)cc2)CCOCC1`, the AC50 is 54.4 µM (active). For `CCCCCOC(C)=O`, the call was inactive.

As to `CCCCOC(=O)c1ccccc1`, the result was inactive. As to `CCCCCCCCCCCCCCCCOS(=O)(=O)O`, the half-maximal activity concentration (AC50) is 38.5 µM (active). Take `OCCOCCOCCO`: the call was inactive.

For the compound `CCN(CC)C(=S)SSC(=S)N(CC)CC`, the call was inactive.

As to `CCCCCCCCCC`, the compound was called inactive.

Consider `NC(=O)N(O)[C@@H]1COc2cc(OCc3ccccc3)ccc21`, for which the AC50 was 50 µM (active). Take `OC(CCl)CCl`: the compound was called inactive.

Regarding `Cc1nc(-c2ccccn2)ncc1C(=O)Nn1cc(C)c2cc(F)ccc21`, the half-maximal activity concentration (AC50) is 24.3 µM (active). For the compound `CCCCCCCC/C=C\CCCCCCCC(=O)OC[C@@H](O)[C@H]1OC[C@H](O)[C@H]1O`, the outcome was inactive. Same read-out and setting: the result for `O=S(=O)(O)c1ccc(N=Nc2c(O)ccc3cc(S(=O)(=O)O)ccc23)cc1` reads “inactive”; that for `CCCCCCOC(=O)CC(CC(=O)OCCCCCC)(OC(=O)CCC)C(=O)OCCCCCC`, “inactive”. On to `OCCNCCO`, for which the half-maximal activity concentration (AC50) was 45 µM (active).

Take `OCC(CO)(CO)CO`: the outcome was inactive.

As for `CC(C)CCCCCCOC(=O)C1CCCCC1C(=O)OCCCCCCC(C)C` (stereo not given), the outcome was inactive.

In the case of `COCc1nnc(-c2ccc[n+]([O-])c2)n1-c1c(Cl)c(Cl)cc2[nH]c(=O)c(=O)[nH]c12`, the result was inactive. For `NC(=O)N1c2ccccc2C=Cc2ccccc21`, the AC50 is 41.8 µM (active).

For the compound `COS(C)(=O)=O`, the result was inactive. In the case of `OC(Cn1cncn1)(Cn1cncn1)c1ccc(F)cc1F`, the compound was called inactive. Turning to `CCCC(CCC)C(=O)O`, the outcome was inactive. For the compound `Cc1ncc([C@@H](CCCCCCc2ccc3c(n2)NCCC3)CC(=O)O)cn1`, the half-maximal activity concentration (AC50) is 50 µM (active). With `CCOC(N)=O`, the compound was called inactive. On the same count and under the same terms, the result for `CC1(C)C(=O)N(Cl)C(=O)N1Cl` reads “inactive”; that for `O=C(O)c1cccc(C(=O)O)c1`, “inactive”. Regarding `O=S1(=O)CCCO1`, the compound was called inactive. In the case of `C[C@@H](Oc1ccc(CNC(=O)c2cccnc2Oc2ccc3c(c2)OCO3)c(F)c1)C(=O)O`, the call was inactive.

What is called AC50 is the concentration giving half of the maximal activity seen.
